# Rows were chosen to be rich in hits. Some 9.3% of all compounds tested hit in one or more screens of this group.
# ELG1 repair inh – inhibitors of ELG1-dependent DNA repair in HEK293T cells; HEK293T ELG1-luciferase reporter, luminescence, 16 h; DNA damage induced by 5-fluorouridine; Potency, µM (highest dose often 46.1 µM), inactives show top-dose activity change, negative = inhibition, hits mostly inhibitors; 330,000 compounds, 2.3% hits; AID 504467; also: % is scaled to controls: 0 for no effect and ±100 for the full control effect; nearly all actives have a fitted effect of over 55% in size
#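 In this reporter screen, reduction of luminescence relative to DMSO vehicle indicated activity. Compounds and 5-fluorouridine were added together to 2,000 cells per well, incubated for 16 hr at 37 °C, then developed with ONE-Glo.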
# NPC1 prom act – activators of NPC1 promoter; 320,000 compounds, 2.4% hits; Huh7 NPC1 promoter luciferase reporter, 24 h; Potency, µM (doses to about 9.22 µM), inactives show at the top dose activation, actives largely listed as activators; also: % of control where 0% means no effect; nearly all actives have a fitted effect of over 60% in size
#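 Huh7 cells stably carrying NPC1 promoter–luciferase, plated in Opti-MEM with 10% FBS for 2 h, were exposed to compound in DMSO for 24 h at 37 °C; luciferase reagent was added for 10 min and luminescence read.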
# SMN2 splice enh – SMN2 splice variant enhancement | HEK293 SMN2-luciferase splicing reporter, luminescence, 30-36 h | Potency, µM (highest dose often 46.1 µM), for inactives: at the highest dose activity change, positive = activation, actives largely listed as activators | 210,000 compounds, 2.8% hits | AID 1458; also: % of control where 0% means no effect; nearly all actives have a fitted effect of over 55% in size
#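 HEK293 cells carry an SMN2 […]–luciferase reporter in which exon 7 inclusion puts luciferase in frame. Cells were plated 10-12 h before compound addition, then incubated 30-36 h at 37C. ONE-Glo luminescence was read; sodium butyrate at 4.5 mM final served as control.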
# Rab9 promoter act – Rab9 promoter activation; 320,000 compounds, 2.8% hits; Potency, µM (highest dose often 9.22 µM), inactives show at the highest dose activation, negative = inhibition, hits mostly activators; Huh7 Rab9 promoter-luciferase reporter, luminescence, 24 h; also: % of control where 0% means no effect; nearly all actives have a fitted effect of over 60% in size
#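 Huh7 cells stably carrying Rab9 promoter–luciferase reporter, plated 1500 cells/well, compound added after 2 h and incubated 24 h at 37 °C; luciferase luminescence then read after 10 min with detection reagent.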
# ELG1 genotox – induces genotoxicity in HEK293T cells with luciferase-tagged ELG1; HEK293T ELG1-luciferase reporter, luminescence, 16 h; AID 504466; Potency, µM (series often up to 46 µM), without a hit: top-dose activity change, positive = activation, most hits filed as activators; 330,000 compounds, 1.3% hits; also: % of control where 0% means no effect; nearly all actives have a fitted effect of over 60% in size
#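 Cells (2,000/well) expressing the ELG1-luciferase fusion are dosed by pin tool and kept 16 hr at 37 °C, 5% CO2. Signal comes from ONE-Glo luciferase reagent after 30 min at room temperature.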
# FLuc counter – inhibits or activates purified firefly luciferase, miR-21 counter-screen. P08659. purified FLuc, Km substrates, luminescence inhibition. Potency, µM (series often up to 57.5 µM), for inactives: top-dose activity change, negative = inhibition, hits mostly inhibitors. 360,000 compounds, 6.9% hits. AID 588342;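 also: plate controls were vehicle for no effect and reference inhibitor for full effect; nearly all actives have a fitted effect of over 55% in size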
# Target sequence (P08659 whole entry, looked up): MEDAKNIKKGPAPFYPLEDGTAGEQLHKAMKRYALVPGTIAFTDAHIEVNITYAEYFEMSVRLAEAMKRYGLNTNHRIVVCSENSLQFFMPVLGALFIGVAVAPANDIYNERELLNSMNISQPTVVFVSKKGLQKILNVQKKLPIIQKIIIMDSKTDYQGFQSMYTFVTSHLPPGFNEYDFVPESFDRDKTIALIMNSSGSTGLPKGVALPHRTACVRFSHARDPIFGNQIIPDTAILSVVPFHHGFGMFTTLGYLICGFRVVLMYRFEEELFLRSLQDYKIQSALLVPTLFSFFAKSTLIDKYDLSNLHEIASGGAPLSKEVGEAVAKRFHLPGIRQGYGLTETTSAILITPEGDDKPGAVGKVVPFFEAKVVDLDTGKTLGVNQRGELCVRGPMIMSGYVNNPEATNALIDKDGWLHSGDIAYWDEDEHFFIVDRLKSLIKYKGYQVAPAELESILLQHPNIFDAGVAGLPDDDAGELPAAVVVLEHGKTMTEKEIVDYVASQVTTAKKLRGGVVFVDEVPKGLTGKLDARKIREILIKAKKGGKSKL
#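 Purified P. pyralis luciferase, 10 nM final, with Km-level 10 uM D-luciferin and 10 uM ATP in 50 mM Tris acetate pH 7.5, 10 mM Mg acetate, 0.01% Tween-20, 0.05% BSA; 6-point qHTS titration about 60 µM downward; luminescence read.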
# * = called active by the depositor; ? = inconclusive; · = no result given; [ ] = another dose, or the depositor's remark. Calls follow the shape of the dose curve; as a rule, active = well fitted curve in the direction sought with a large enough effect; inconclusive = small, poorly fitted or top-dose-only effect, or another doubt; inactive = no such curve, though single readings can be large; an effect the other way counts as inactive or inconclusive. Potency is read from the fitted curve at half-maximal effect.
SMILES,ELG1 repair inh,NPC1 prom act,SMN2 splice enh,Rab9 promoter act,ELG1 genotox,FLuc counter
CC1C/C(=C/c2ccccn2)C(=O)/C(=C/c2ccccn2)C1 (stereo unspecified),4.6µM*,-42%,-76%,-43%,-17%,-11%
O=C(COC(=O)c1cccc(O)c1)Nc1nnc(-c2ccccc2)o1,9%,0%,·,-2%,3%,-19%
N/C(=N\NC(=O)c1ccccc1)c1cc2ccccc2oc1=O,-3%,7%,7%,14%,4%,2%
O=C(Cn1c(=O)n(Cc2ccco2)c(=O)c2oc3ccccc3c21)Nc1ccccc1,·,·,·,·,·,-2%
COc1cc(OC)c(C(=O)O/N=C(\N)c2ccc(C)cc2)cc1OC,20%,-2%,·,3%,0%,?
COc1cccc2sc(Nc3nnc(-c4ccc(F)cc4)o3)nc12,14%,-3%,6%,-9%,?,24µM*
CCCc1[nH]n(-c2nc3ccccc3s2)c(=O)c1C=NCCCOC,?,13%,·,5%,7%,-16%
COC(=O)/C=C1\S/C(=N/N=C/c2ccccc2)NC1=O,20%,2%,6%,-3%,0%,6µM*
CCc1nnc(NC(=O)CSc2ccc(-c3nc4ccccc4[nH]3)cn2)s1,?,?,?,2.5µM*,?,?
COc1cccc(C2=NN(S(C)(=O)=O)C(c3cccs3)C2)c1 (stereo unspecified),?,23%,·,2.8µM*,15%,?
Cc1ccc(OC(=O)c2ccc(N3CCOCC3)c([N+](=O)[O-])c2)cc1,16%,2%,-8%,-1%,-5%,?
CNc1snc(C)c1C(=O)OCC(=O)Nc1ccc(C)cc1F,13µM*,0%,·,-2%,-8%,10%
CC(C)(C)OC(=O)NCc1ccc(CNC(=O)c2nc[nH]c2C(=O)NCc2ccccc2)cc1,?,-4%,·,-2%,-3%,1%
O=C(CC(Nc1cccc(Cl)c1Cl)C(=O)O)c1ccccc1 (stereo unspecified),14%,-4%,-5%,8%,?,?
COc1cc(/C=C/C(=O)OCC(=O)NCc2ccc3c(c2)OCO3)cc(OC)c1OC,-2%,·,·,·,3%,·
OCCC1CN(Cc2ccc(-c3ccco3)cc2)CCN1Cc1ccsc1 (stereo unspecified),-13%,-3%,·,-4%,-7%,5%
O=C(COC(=O)c1ccccc1[N+](=O)[O-])NCCCc1ccccc1,4%,6%,·,5%,8%,?
N#Cc1cccc(NC(=O)N2CCCC3(CCN(S(=O)(=O)c4ccccc4)CC3)C2)c1,·,·,-25%,·,·,·
Cc1onc(-c2ccccc2)c1C(=O)Nc1nc(-c2cc(F)ccc2F)cs1,?,-3%,11%,-2%,?,?
CCCc1nn2c(=O)cc(COC(=O)C3CCCCC3)nc2s1,·,·,·,·,·,-17%
Clc1ccccc1Nc1ncnc2c1nc1n2CCCCC1,·,·,·,·,·,17µM*
COc1cccc(/C=C2\Oc3ccc(O)cc3C2=O)c1O,?,?,·,?,?,3.4µM*
O=C(Oc1ccc(-c2cn3c(n2)SCC3)cc1)c1ccccc1,20%,0%,?,1%,18µM*,?
CC1CCc2c(sc3nnn(CCCCOc4ccc(Cl)cc4)c(=O)c23)C1 (stereo unspecified),·,·,15%,·,·,4%
C/C=C\C=C/C(=O)Nc1cccc(C2=NOC3(C2)C[C@H](C(N)=O)N(C(=O)Cc2ccc([N+](=O)[O-])cc2)C3)c1 (stereo partly specified),6%,-1%,·,1%,8%,21µM*
SMILES,ELG1 repair inh,NPC1 prom act,SMN2 splice enh,Rab9 promoter act,ELG1 genotox,FLuc counter
COCCNc1oc(/C=C/c2ccccc2)nc1C#N,?,?,·,3.5µM*,18µM*,11µM*
CCOC(=O)C1=C(c2ccccc2)NC(=S)NC1c1cccc([N+](=O)[O-])c1 (stereo unspecified),-20%,1%,·,-3%,-1%,-2%
COC(=O)c1sc2nc(-c3ccco3)ccc2c1N,?,1.4µM*,6.3µM*,1.1µM*,?,0.38µM*
N/C(=N\OC(=O)c1ccc(Cl)cc1Cl)c1ccncc1,?,1.6µM*,·,1.8µM*,9.2µM*,1.9µM*
Cc1cc(NC(=O)c2ccccc2F)n(-c2nc3ccccc3[nH]2)n1,16µM*,7%,9%,-5%,-9%,-20%
CCN1CNC(=S)N(CCc2ccccc2)C1,?,-2%,0%,-6%,-2%,-1%
Cc1ccc(NC(=O)c2cc(CC(C)C)nc3ccccc23)cc1,21µM*,-4%,·,-3%,1%,-8%
Cc1cc(C)c(N=Cc2c(O)n(-c3nccs3)c(=O)c3ccccc23)c(C)c1,?,0%,-14%,-4%,-5%,-2%
O=C(CC1N=C2c3ccccc3N=C(SCc3ccc(F)cc3)N2C1=O)NCc1ccco1 (stereo unspecified),29%,-2%,?,-2%,24%,-17%
COc1ccc(NC(=O)N2CC[C@@]3(CCCN(C(=O)c4ccc(OC)cc4)C3)C2)cc1,·,·,-8%,·,·,·
C=CCC[C@@H](Cc1ccc(F)cc1)C(=O)OC[C@@H](NC(=O)[C@@H](CC=C)CC(=O)N(CCO)Cc1ccccc1)c1ccccc1,21µM*,·,·,·,-10%,·
C=CCn1c(SCc2nc3sc(C(=O)O)c(C)c3c(=O)[nH]2)nnc1-c1ccc(F)cc1,-2%,1%,-2%,-9%,-2%,5%
Cc1cc(C)cc(C(=O)NC(CC(N)=O)c2ccc(NC3CCCCCCC3)c([N+](=O)[O-])c2)c1 (stereo unspecified),-9%,-2%,·,-1%,0%,-1%
COc1cccc(CSc2nc3ccncc3n2CC(=O)Nc2ccc(OC)c(OC)c2OC)c1,·,·,?,·,·,15µM*
O=C1OC(Nc2nc3ccccc3s2)c2ccccc21 (stereo unspecified),?,-4%,-16%,7%,0%,11µM*
CCn1cc(C2=NC(c3ccccc3)CO2)c2ccccc21 (stereo unspecified),15%,-6%,-3%,-2%,6%,?
CC(=O)c1ccc(NC(=O)Nc2ccccc2)cc1,?,0.45µM*,11µM*,0.32µM*,1.8µM*,7.6µM*
COc1cccc(OCCSc2nc3ccccc3n2CC(=O)N2CCOCC2)c1,·,·,·,·,·,2%
O=C(N/N=C/c1ccc2c(c1)OCO2)c1cc(-c2ccco2)nc2ccccc12,1%,-18%,·,-6%,6%,0.85µM*
CCc1ccc(N(C(=O)c2ccoc2C)C(C(=O)NC2CCCC2)c2ccc(OC)cc2)cc1 (stereo unspecified),-9%,-11%,-9%,3%,0%,3%
COc1ccc(-n2nc3cc(C)c(NC(=O)c4ccc(C)cc4C)cc3n2)cc1Cl,·,·,4%,·,·,-2%
CC(C)(C)c1ccc(C(=O)NC(=S)Nc2ccc(N3CCOCC3)cc2)cc1,?,-7%,2.8µM*,-4%,11%,-9%
CCCc1c(C(=O)N2CCN(c3ccccc3OC)CC2)cnn1-c1ccccc1,16µM*,-1%,·,9%,-6%,-2%

# Source: PubChem BioAssay (National Center for Advancing Translational Sciences (NCATS))
